# Experimental data reported in ChEMBL document CHEMBL2218924, “A broad activity screen in support of a chemogenomic map for kinase signalling research and drug discovery” (Biochem J, 2013).
# Columns and labels:
# [1] = target: Death-associated protein kinase 1 (Homo sapiens) (UniProt P53355); conditions: at 10 µM
# [2] = target: Death-associated protein kinase 2 (Homo sapiens) (UniProt Q9UIK4); conditions: at 1 µM
# [3] = target: Death-associated protein kinase 2 (Homo sapiens) (UniProt Q9UIK4); conditions: at 10 µM
# [4] = target: T1, Serine/threonine-protein kinase DCLK2 (Homo sapiens) (UniProt Q8N568); conditions: at 1 µM
# T1 sequence (whole entry): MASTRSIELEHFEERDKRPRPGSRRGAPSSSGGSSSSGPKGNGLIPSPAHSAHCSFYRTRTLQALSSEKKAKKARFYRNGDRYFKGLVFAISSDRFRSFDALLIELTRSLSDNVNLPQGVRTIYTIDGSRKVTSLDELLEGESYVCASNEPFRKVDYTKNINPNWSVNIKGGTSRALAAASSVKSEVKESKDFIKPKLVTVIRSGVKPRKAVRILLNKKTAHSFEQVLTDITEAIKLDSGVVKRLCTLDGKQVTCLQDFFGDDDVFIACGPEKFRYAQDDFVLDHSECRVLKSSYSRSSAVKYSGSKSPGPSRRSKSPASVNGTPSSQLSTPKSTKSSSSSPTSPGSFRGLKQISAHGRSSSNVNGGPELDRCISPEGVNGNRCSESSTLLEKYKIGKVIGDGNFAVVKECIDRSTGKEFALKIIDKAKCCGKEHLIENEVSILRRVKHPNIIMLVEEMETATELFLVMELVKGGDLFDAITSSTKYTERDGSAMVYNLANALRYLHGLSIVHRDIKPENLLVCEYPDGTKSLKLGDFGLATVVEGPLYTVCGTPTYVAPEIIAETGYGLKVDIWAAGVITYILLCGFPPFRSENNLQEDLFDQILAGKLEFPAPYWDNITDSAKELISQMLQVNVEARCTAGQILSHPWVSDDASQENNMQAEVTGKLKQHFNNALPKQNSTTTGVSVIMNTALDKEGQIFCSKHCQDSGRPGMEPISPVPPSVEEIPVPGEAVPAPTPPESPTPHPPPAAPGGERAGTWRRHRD
# [5] = target: T1, Serine/threonine-protein kinase DCLK2 (Homo sapiens); conditions: at 10 µM
# [6] = target: T2, Discoidin domain-containing receptor 2 (Homo sapiens) (UniProt Q16832); conditions: at 1 µM
# T2 sequence (whole entry): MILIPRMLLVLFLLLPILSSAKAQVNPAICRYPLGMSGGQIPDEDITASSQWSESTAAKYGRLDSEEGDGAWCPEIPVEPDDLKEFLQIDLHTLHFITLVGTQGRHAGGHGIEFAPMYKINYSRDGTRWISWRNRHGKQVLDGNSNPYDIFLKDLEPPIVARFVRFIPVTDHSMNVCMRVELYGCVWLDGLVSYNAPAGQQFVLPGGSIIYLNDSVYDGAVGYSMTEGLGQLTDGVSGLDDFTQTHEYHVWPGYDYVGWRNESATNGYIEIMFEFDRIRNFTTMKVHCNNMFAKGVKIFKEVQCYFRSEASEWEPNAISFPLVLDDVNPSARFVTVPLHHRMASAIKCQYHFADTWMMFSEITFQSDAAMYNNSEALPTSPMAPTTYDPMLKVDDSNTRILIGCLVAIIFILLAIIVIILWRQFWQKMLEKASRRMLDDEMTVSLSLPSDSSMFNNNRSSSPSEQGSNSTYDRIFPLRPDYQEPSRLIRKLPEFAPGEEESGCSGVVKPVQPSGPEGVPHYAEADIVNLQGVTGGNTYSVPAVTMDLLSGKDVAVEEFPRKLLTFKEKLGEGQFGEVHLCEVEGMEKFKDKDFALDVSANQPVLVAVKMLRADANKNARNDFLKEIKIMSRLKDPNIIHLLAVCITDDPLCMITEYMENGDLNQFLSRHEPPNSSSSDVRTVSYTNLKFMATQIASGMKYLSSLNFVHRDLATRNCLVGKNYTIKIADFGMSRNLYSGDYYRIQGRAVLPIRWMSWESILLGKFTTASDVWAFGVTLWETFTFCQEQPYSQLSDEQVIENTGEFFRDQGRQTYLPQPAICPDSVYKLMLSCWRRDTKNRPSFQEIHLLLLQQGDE
# [7] = target: T2, Discoidin domain-containing receptor 2 (Homo sapiens); conditions: at 10 µM
# [8] = target: T3, Myotonin-protein kinase (Homo sapiens) (UniProt Q09013); conditions: at 1 µM
# T3 sequence (whole entry): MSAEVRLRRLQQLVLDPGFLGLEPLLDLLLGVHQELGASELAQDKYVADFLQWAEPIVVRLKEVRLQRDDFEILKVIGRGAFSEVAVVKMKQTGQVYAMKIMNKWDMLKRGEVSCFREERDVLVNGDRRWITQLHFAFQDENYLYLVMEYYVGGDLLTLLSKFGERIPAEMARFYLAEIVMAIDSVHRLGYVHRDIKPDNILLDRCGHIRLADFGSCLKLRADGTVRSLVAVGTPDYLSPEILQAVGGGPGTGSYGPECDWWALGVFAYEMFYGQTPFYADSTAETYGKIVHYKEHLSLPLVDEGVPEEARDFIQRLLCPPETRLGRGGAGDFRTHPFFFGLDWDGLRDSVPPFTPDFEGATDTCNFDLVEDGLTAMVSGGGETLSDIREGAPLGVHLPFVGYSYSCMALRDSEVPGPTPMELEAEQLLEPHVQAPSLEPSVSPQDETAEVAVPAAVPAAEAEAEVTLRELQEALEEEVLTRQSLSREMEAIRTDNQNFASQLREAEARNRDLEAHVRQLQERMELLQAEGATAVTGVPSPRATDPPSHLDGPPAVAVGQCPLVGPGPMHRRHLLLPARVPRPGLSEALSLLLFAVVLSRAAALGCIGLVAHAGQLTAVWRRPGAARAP
# [9] = target: T3, Myotonin-protein kinase (Homo sapiens); conditions: at 10 µM
# [10] = target: T4, Serine/threonine-protein kinase 17A (Homo sapiens) (UniProt Q9UEE5); conditions: at 1 µM
# T4 sequence (whole entry): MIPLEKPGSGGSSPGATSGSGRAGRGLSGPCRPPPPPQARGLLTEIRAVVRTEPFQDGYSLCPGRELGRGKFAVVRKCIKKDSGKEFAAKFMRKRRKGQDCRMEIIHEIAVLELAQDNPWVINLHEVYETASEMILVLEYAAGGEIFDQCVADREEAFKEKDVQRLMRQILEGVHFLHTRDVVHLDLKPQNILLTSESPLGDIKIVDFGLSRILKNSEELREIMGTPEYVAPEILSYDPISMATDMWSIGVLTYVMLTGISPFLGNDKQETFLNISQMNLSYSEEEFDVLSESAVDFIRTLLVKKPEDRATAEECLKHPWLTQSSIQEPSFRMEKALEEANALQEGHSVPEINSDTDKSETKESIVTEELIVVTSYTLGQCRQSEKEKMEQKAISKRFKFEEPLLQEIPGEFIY
# [11] = target: T4, Serine/threonine-protein kinase 17A (Homo sapiens); conditions: at 10 µM
# [12] = target: T5, Dual specificity tyrosine-phosphorylation-regulated kinase 2 (Homo sapiens) (UniProt Q92630); conditions: at 1 µM
# T5 sequence (whole entry): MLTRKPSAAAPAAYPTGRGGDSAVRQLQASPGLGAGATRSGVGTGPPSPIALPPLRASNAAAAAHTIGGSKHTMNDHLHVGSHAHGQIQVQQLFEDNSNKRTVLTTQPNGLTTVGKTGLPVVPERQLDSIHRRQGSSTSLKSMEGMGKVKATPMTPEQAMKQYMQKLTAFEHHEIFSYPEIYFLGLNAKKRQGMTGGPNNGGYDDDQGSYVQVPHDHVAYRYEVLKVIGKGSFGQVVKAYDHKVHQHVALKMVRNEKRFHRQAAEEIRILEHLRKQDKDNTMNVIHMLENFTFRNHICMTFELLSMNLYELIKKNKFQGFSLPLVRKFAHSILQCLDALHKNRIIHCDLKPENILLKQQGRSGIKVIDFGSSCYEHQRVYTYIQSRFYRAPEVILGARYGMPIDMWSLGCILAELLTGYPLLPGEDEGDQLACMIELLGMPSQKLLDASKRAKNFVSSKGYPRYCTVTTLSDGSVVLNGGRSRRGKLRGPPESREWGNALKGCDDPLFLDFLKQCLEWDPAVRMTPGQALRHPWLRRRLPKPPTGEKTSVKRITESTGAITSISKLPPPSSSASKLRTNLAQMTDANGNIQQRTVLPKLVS
# [13] = target: T5, Dual specificity tyrosine-phosphorylation-regulated kinase 2 (Homo sapiens); conditions: at 10 µM
# [14] = target: Epidermal growth factor receptor (Homo sapiens) (UniProt P00533); conditions: at 1 µM
# Epidermal growth factor receptor (Homo sapiens), sequence (P00533 whole entry): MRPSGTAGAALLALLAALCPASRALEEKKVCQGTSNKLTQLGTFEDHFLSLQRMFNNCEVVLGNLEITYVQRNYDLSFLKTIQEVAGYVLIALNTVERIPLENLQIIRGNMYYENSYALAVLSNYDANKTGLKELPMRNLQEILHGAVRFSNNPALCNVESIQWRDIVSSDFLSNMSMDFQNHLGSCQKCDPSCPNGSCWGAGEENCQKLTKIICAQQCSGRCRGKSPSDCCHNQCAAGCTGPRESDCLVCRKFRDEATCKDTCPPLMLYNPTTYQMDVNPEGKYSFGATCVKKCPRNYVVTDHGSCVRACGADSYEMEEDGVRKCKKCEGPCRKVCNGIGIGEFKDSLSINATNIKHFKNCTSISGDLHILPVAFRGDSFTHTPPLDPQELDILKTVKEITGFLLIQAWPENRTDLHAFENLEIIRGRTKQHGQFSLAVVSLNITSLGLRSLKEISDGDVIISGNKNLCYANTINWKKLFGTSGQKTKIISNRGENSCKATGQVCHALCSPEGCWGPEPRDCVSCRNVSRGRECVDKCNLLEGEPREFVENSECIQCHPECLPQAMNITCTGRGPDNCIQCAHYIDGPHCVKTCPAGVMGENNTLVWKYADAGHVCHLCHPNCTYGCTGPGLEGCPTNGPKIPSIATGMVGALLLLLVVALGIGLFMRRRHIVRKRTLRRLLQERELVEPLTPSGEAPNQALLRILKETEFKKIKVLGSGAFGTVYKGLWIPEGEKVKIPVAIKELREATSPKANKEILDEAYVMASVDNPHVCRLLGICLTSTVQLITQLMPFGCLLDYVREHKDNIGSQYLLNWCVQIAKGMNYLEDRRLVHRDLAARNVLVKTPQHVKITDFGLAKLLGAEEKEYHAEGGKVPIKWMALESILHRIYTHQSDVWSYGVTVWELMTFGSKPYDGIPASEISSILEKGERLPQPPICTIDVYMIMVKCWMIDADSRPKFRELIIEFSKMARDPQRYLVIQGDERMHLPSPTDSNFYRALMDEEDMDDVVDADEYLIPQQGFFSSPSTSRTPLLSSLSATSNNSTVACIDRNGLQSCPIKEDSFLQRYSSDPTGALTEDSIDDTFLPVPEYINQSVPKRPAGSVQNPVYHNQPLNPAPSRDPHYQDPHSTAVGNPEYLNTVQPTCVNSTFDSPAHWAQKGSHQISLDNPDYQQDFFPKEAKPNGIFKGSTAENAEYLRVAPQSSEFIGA
# [15] = target: Epidermal growth factor receptor (Homo sapiens) (UniProt P00533); conditions: at 10 µM
# [16] = target: T6, Ephrin type-A receptor 1 (Homo sapiens) (UniProt P21709); conditions: at 1 µM
# T6 sequence (whole entry): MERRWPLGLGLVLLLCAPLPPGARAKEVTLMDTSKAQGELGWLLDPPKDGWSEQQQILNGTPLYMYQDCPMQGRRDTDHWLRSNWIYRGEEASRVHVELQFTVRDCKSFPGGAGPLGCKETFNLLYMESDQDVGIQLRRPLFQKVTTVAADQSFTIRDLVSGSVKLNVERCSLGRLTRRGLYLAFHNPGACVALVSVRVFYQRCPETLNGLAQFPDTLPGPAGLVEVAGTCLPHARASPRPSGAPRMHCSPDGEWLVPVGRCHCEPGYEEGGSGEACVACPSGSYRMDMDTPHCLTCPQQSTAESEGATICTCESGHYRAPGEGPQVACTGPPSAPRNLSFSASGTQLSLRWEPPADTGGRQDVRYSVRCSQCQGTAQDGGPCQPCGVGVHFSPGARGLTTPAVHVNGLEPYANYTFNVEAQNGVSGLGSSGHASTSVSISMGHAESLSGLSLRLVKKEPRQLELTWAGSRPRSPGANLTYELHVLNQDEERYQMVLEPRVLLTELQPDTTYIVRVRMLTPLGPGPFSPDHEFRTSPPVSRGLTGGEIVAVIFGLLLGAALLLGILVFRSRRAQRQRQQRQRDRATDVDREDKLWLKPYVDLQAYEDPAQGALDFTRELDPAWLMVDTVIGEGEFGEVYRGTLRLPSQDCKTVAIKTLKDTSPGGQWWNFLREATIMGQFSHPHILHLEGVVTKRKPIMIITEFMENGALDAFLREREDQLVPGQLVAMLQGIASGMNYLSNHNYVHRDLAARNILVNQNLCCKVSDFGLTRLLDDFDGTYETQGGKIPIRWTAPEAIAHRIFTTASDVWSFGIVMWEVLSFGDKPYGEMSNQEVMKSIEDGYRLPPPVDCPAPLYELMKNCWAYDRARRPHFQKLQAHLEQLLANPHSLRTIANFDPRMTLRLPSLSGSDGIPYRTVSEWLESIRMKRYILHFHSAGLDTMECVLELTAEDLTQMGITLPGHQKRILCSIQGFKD
# [17] = target: T6, Ephrin type-A receptor 1 (Homo sapiens); conditions: at 10 µM
# [18] = target: Ephrin type-A receptor 2 (Homo sapiens) (UniProt P29317); conditions: at 1 µM
# Ephrin type-A receptor 2 (Homo sapiens), sequence (P29317 whole entry): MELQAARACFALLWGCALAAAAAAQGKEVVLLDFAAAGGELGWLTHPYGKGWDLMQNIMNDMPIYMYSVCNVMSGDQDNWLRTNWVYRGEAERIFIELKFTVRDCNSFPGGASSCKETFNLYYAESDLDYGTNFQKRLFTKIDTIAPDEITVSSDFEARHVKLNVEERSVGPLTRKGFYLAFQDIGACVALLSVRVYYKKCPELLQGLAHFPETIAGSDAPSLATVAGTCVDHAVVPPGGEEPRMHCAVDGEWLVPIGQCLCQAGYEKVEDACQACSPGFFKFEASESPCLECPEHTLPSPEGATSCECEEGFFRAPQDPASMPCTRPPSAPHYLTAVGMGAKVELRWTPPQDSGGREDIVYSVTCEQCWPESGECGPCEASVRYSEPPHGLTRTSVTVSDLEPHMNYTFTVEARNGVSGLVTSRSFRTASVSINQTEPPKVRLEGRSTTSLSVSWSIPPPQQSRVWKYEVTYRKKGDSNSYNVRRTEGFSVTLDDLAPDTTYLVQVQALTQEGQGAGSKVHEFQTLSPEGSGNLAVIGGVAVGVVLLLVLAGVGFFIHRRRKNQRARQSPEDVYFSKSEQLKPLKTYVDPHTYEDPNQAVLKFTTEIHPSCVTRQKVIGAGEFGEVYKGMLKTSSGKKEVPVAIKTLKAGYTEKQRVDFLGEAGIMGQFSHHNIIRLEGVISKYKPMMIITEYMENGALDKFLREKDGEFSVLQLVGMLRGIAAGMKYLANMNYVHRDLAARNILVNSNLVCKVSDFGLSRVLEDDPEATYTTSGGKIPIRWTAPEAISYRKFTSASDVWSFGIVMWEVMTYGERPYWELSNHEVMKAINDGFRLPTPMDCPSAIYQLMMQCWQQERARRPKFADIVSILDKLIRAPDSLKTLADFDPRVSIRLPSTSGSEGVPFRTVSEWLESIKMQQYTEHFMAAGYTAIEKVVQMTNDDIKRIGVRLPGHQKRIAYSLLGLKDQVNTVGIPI
# [19] = target: Ephrin type-A receptor 2 (Homo sapiens) (UniProt P29317); conditions: at 10 µM
# [20] = target: T7, Ephrin type-A receptor 3 (Homo sapiens) (UniProt P29320); conditions: at 1 µM
# T7 sequence (whole entry): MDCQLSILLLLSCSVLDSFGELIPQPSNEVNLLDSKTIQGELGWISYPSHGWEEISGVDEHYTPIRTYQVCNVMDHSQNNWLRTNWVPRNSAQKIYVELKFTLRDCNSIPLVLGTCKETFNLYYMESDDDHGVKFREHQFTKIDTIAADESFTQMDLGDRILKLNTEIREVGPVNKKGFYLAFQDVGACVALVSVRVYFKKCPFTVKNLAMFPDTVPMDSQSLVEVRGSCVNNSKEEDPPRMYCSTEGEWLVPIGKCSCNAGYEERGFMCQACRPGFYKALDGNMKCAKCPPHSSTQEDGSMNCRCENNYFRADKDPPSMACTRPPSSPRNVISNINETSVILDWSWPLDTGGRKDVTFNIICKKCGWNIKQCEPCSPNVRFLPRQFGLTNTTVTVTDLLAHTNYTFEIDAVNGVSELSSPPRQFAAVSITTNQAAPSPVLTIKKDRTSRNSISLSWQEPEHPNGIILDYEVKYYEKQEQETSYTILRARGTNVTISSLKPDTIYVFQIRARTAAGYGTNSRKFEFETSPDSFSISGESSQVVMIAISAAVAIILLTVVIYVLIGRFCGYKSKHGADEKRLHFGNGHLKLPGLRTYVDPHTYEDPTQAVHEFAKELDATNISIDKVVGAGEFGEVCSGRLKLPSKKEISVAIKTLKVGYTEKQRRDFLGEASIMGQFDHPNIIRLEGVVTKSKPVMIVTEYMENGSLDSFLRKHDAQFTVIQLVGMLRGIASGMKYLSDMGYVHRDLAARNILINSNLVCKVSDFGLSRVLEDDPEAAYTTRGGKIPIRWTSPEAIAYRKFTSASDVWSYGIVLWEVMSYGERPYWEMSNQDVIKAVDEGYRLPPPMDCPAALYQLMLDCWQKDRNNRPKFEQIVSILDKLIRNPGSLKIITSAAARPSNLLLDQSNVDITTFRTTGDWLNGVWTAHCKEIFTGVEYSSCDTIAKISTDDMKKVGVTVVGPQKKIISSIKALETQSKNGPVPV
# Death-associated protein kinase 1 (Homo sapiens), sequence (P53355 whole entry, looked up): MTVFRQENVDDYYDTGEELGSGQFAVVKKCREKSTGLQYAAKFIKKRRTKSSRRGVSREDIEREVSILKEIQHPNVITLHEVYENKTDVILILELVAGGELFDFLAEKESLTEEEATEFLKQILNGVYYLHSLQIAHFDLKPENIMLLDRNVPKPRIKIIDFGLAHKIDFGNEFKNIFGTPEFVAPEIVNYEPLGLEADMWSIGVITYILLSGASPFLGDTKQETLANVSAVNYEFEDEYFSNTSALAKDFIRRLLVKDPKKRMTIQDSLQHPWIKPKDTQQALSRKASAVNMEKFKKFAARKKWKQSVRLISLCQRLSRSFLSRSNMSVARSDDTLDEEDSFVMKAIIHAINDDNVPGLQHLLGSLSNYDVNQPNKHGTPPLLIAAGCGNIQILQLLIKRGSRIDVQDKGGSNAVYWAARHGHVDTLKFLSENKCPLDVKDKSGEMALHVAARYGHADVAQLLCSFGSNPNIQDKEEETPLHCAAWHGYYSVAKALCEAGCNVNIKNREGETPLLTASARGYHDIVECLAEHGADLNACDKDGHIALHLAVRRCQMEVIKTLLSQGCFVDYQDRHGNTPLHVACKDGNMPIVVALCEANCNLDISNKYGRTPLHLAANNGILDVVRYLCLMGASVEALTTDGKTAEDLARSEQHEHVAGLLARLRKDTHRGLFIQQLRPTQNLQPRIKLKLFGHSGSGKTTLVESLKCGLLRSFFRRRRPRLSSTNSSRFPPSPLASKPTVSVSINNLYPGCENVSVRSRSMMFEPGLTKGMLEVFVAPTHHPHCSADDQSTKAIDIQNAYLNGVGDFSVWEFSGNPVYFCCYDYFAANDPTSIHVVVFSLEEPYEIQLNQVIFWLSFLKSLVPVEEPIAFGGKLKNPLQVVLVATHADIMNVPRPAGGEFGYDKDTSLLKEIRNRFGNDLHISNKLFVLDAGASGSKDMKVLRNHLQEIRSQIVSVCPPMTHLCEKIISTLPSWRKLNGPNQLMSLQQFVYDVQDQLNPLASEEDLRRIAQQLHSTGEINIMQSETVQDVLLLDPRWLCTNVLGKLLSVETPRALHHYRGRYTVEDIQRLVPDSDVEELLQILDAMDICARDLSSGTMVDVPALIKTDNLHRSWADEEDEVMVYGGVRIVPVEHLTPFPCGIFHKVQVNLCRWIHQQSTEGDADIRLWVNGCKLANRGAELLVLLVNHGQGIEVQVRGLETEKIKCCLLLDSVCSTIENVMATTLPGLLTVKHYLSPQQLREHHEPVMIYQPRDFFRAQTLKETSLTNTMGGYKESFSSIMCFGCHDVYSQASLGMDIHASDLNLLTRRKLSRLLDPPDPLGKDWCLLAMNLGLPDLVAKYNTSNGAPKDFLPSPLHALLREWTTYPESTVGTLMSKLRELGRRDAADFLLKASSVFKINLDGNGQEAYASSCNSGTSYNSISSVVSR
# Death-associated protein kinase 2 (Homo sapiens), sequence (Q9UIK4 whole entry, looked up): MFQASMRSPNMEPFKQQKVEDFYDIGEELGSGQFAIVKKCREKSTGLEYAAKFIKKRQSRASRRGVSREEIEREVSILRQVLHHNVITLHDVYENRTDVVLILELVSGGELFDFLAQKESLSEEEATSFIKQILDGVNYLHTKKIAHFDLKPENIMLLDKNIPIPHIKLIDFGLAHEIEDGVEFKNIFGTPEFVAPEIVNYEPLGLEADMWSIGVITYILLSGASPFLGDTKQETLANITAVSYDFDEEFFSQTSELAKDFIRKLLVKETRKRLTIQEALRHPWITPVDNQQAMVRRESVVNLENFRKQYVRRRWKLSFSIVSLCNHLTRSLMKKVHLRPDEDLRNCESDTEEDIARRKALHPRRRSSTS
smiles,measurement,setting,value
COc1ccc(CNc2nc(N(CCO)CCO)nc3c2ncn3C(C)C)cc1,residual activity,[1],88%
same,residual activity,[2],102%
same,residual activity,[3],104%
same,residual activity,[4],94%
same,residual activity,[5],80%
same,residual activity,[6],91%
same,residual activity,[7],96%
same,residual activity,[8],104%
same,residual activity,[9],73%
same,residual activity,[10],106%
same,residual activity,[11],85%
same,residual activity,[12],87%
same,residual activity,[13],67%
same,residual activity,[14],97%
same,residual activity,[15],116%
same,residual activity,[16],95%
same,residual activity,[17],81%
same,residual activity,[18],95%
same,residual activity,[19],117%
same,residual activity,[20],82%
O=C1c2ccccc2-[n+]2ccc3c([nH]c4ccccc43)c21,residual activity,[1],84%
same,residual activity,[2],95%
same,residual activity,[3],96%
same,residual activity,[4],105%
same,residual activity,[5],94%
same,residual activity,[6],78%
same,residual activity,[7],84%
same,residual activity,[8],101%
same,residual activity,[9],80%
same,residual activity,[10],104%
same,residual activity,[11],114%
same,residual activity,[12],99%
same,residual activity,[13],92%
same,residual activity,[16],78%
same,residual activity,[17],91%
same,residual activity,[18],89%
same,residual activity,[19],101%
same,residual activity,[20],89%
Cc1nc2cc3nc(-c4cccs4)cnc3cc2n1C,residual activity,[1],86%
same,residual activity,[2],105%
same,residual activity,[3],108%
same,residual activity,[4],115%
same,residual activity,[5],108%
same,residual activity,[6],111%
same,residual activity,[7],93%
same,residual activity,[8],113%
same,residual activity,[9],117%
same,residual activity,[10],64%
same,residual activity,[11],14%
same,residual activity,[12],108%
same,residual activity,[13],87%
same,residual activity,[16],111%
same,residual activity,[17],121%
same,residual activity,[18],110%
same,residual activity,[19],105%
same,residual activity,[20],127%
